Results: PubChem BioAssay (Tox21)
“And” between values parts separate entries of the source, which are not always exact repeats. Equal entries are not always repeated. Records with an inconclusive call do not appear. A structure can be active in one record and inactive in another. The source made the active and inactive calls. Unless noted, the call rests on the fitted dose curve; in most records, active means well fitted curve in the direction sought with a large enough effect in the repeat runs; inconclusive means weak or mixed curves; inactive means no such curve, though single readings can be large; an effect the other way counts as inactive or inconclusive.

Key:
[1] = target: Retinoic acid receptor RXR-alpha (Homo sapiens) (UniProt P19793); experiment: qHTS assay to identify small molecule agonists of the RXR signaling pathway (AID 1159527; calls by dose curve; further: nearly all actives have a fitted effect of over 35% in size; further: potency means the concentration at half of the fitted maximal effect)
Sequence of Retinoic acid receptor RXR-alpha (Homo sapiens) (P19793 whole entry, looked up): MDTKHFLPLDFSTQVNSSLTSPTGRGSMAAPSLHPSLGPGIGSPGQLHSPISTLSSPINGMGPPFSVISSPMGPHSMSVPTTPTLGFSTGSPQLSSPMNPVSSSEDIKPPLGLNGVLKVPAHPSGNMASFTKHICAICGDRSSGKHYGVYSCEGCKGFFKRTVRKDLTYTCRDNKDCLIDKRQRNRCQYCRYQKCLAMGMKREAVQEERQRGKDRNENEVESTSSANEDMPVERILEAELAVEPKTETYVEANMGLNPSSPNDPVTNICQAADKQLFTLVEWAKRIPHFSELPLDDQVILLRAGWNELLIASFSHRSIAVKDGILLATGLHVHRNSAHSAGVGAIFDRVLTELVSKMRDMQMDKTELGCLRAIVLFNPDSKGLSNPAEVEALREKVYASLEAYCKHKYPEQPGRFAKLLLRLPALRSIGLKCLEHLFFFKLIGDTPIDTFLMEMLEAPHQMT
In short: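 Read-out: beta-lactamase FRET ratio (405 nm excitation, 460 and 530 nm emission) after 2 hr substrate loading at room temperature. Cells were RXR-alpha-UAS-bla HEK 293T treated with compounds for 16 hr in 2% charcoal-stripped FBS medium.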

[2] = qHTS assay to identify small molecule agonists of the RXR signaling pathway - cell viability counter screen (AID 1159529); further: nearly all actives have a fitted effect of over 50% in size
In short: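 HEK 293T RXRa-bla cells, 2% CS-FBS; 5 h settle; cpd 16 h 37 C, 5% CO2; CellTiter-Glo 30 min RT, luminescence. Tetraoctyl ammonium bromide as positive control.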

[3] = qHTS assay to identify small molecule antagonists of the retinoid acid receptor (RAR) signaling pathway - cell viability counter screen (AID 1159551); further: nearly all actives have a fitted effect of over 35% in size
In short: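 Measured by luminescent ATP detection, viability reflects C3RL4 cells treated 6 h at 37 C with test chemicals in the presence of 1 uM (final) retinol.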

[4] = qHTS assay to identify small molecule antagonists of the estrogen related receptor (ERR) signaling pathway from Tox21 library - cell viability counter screen (AID 1224834); further: nearly all actives have a fitted effect of over 30% in size
In short: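 Seeded ERR cells were rested 6 h at 37 C/5% CO2 before compounds, positive and negative controls or DMSO were added. Incubation continued for 17.5 h, and viability was then quantified by CellTiter-Fluor fluorescence.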

[5] = target: Luciferin 4-monooxygenase (Photinus pyralis) (UniProt P08659); experiment: qHTS assay to identify small molecule inhibitors of firefly luciferase (AID 1224835); further: nearly all actives have a fitted effect of over 25% in size; further: potency means the concentration at half of the fitted maximal effect
Sequence of Luciferin 4-monooxygenase (Photinus pyralis) (P08659 whole entry, looked up): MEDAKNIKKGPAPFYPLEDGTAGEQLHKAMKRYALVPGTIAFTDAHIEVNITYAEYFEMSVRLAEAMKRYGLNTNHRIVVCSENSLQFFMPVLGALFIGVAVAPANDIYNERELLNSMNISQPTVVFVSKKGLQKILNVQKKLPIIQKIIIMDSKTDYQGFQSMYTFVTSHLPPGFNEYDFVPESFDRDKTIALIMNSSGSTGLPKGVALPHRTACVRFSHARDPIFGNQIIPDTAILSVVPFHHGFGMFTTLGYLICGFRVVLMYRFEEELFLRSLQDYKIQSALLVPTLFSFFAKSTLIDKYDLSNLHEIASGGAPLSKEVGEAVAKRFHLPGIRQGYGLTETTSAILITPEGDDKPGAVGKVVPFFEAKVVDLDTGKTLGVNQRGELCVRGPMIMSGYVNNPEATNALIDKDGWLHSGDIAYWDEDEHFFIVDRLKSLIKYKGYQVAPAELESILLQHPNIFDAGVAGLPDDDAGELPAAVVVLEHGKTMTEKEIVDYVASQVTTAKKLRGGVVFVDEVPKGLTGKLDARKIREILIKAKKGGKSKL
In short: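 Biochemical qHTS: compounds run as interplate titrations against purified firefly enzyme, with D-luciferin and ATP each at its KM concentration. Light output recorded by CCD imaging.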

[6] = qHTS assay to identify small molecule agonists of the constitutive androstane receptor (CAR) signaling pathway - cell viability counter screen (AID 1224836); further: nearly all actives have a fitted effect of over 45% in size
In short: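 HepG2-CYP2B6-hCAR, 2500 cells/well, 4 h pre-incubation; cpd 15 conc + PK11195 0.75 uM final; 23 h, 37 C/5% CO2; CellTiter-Fluor, fluorescence.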

[7] = qHTS assay to identify small molecule antagonists of the constitutive androstane receptor (CAR) signaling pathway - cell viability counter screen (AID 1224837); further: nearly all actives have a fitted effect of over 45% in size
In short: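 To flag cytotoxic false antagonists, HepG2 hCAR/CYP2B6-2.2kb cells were treated 23 hr with 15-concentration compound series and 50 nM CITCO at 37 C/5% CO2; CellTiter-Fluor fluorescence was the measured end point.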

[8] = target: Nuclear receptor subfamily 1 group I member 3 (Homo sapiens) (UniProt Q14994); experiment: qHTS assay to identify small molecule antagonists of the constitutive androstane receptor (CAR) signaling pathway (AID 1224838);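 further: HepG2 cells stably expressing hCAR with CYP2B6 luciferase reporter stimulated by CITCO; nearly all actives have a fitted effect of over 40% in size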
Sequence of Nuclear receptor subfamily 1 group I member 3 (Homo sapiens) (Q14994 whole entry, looked up): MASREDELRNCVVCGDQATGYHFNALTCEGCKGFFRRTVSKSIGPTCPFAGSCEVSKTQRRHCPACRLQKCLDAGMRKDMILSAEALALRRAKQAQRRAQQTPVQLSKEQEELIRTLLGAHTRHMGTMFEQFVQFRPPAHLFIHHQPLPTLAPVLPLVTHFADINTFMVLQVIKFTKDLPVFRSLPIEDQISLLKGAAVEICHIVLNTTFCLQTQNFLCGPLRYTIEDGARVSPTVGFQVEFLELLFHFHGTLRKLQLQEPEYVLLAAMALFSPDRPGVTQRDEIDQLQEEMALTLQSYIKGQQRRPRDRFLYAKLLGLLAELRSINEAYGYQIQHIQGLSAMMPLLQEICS
In short: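 Human hepatoma HepG2 cells expressing hCAR and a CYP2B6 promoter (2.2 kb) luciferase construct; compound titration (15 points) with 50 nM CITCO final, 24 h at 37 C/5% CO2; luminescence via ONE-Glo after 30 min at room temperature.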

[9] = target: Nuclear receptor subfamily 1 group I member 3 (Homo sapiens) (UniProt Q14994); experiment: qHTS assay to identify small molecule agonists of the constitutive androstane receptor (CAR) signaling pathway (AID 1224839);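 further: HepG2 cells stably carrying human CAR and a CYP2B6 luciferase reporter; nearly all actives have a fitted effect of over 15% in size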
In short: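 HepG2-CYP2B6-hCAR cells, 2500/well, 4 h pre-incubation; compounds 15 conc.; PK11195 0.75 uM final; 24 h, 37 C/5% CO2; ONE-Glo luciferase read.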

[10] = qHTS assay to identify small molecule antagonists of the estrogen related receptor signaling pathway with the pleiotropic PPARgamma coactivator (PGC) from Tox21 10K library - cell viability counter screen (AID 1224840; active means well fitted cell-killing curve with a large enough effect in the repeat runs, not every such curve was filed as active; further: nearly all actives have a fitted effect of over 40% in size)
In short: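 Seeded PGC/ERR cells (2,000/well, 6 h, 37 C/5% CO2) get compound by pin tool; 17.5 h incubation at 37 C; CellTiter-Fluor added, 30 min, fluorescence measured.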

[11] = target: Thyrotropin receptor (Homo sapiens) (UniProt P16473); experiment: qHTS assay to identify small molecule agonists of the thyroid stimulating hormone receptor (TSHR) signaling pathway (AID 1224843; calls by dose curve; further: nearly all actives have a fitted effect of over 45% in size)
Sequence of Thyrotropin receptor (Homo sapiens) (P16473 whole entry, looked up): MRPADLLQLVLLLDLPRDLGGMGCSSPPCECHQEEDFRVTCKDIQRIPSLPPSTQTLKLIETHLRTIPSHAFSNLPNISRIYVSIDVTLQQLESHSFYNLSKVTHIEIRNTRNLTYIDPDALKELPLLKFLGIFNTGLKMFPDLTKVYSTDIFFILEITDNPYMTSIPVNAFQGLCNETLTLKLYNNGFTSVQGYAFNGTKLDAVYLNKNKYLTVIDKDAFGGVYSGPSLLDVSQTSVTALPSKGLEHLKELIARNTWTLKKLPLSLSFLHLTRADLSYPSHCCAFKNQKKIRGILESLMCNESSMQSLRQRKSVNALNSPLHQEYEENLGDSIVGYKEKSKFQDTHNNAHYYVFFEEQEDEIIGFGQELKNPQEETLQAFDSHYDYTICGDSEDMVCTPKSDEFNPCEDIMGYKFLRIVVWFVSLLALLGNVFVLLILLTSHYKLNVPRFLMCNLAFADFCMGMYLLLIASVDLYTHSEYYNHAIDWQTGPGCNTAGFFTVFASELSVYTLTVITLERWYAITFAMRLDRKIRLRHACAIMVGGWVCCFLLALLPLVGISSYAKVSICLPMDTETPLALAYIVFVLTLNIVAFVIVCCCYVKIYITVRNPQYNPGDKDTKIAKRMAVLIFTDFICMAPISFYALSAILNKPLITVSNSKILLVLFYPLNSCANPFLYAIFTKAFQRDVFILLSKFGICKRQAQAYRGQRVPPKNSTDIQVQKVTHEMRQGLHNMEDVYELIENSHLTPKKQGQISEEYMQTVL
In short: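 HEK293/TSHR, 800 cells/well; cpd 30 min RT; add cAMP-d2 + anti-cAMP-cryptate, 1 h RT; fluorescence read on plate reader. 15-pt titration, n=3.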

[12] = qHTS assay to identify small molecule agonists of the hypoxia (HIF-1) signaling pathway - cell viability counter screen (AID 1224844; calls by dose curve; further: nearly all actives have a fitted effect of over 50% in size)
In short: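 HRE-bla ME-180; 0.5% dFBS; cpd 17 h, 37C, 5% CO2; CellTiter-Glo lum., 30 min RT, post-FRET read, same wells.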

[13] = qHTS assay to identify small molecule agonists of H2AX (AID 1224845; active means well fitted activation curve with a large enough effect in the signal ratio in the repeat runs, not every such curve was filed as active; the % refers to the signal ratio)
In short: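 Wild-type CHO-K1 cells, plated overnight, exposed 3hr at 37C to 15 concentrations (0.76% DMSO final). Lysed, then HTRF anti-pH2AX (S139) cryptate and anti-H2AX-d2 antibodies, 24 hr room temperature; 665/620 nm emission read.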

[14] = qHTS assay to identify small molecule agonists of the hypoxia (HIF-1) signaling pathway (AID 1224846; active means well fitted activation curve with a large enough effect in the signal ratio in the repeat runs, not every such curve was filed as active; the % refers to the signal ratio)
In short: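 Reporter induction in HRE-bla ME-180 cells is taken as agonism: cells sit 5 hrs after plating, receive compounds or DMSO only, incubate 17 hrs at 37C under 5% CO2, and are loaded with CCF4-AM for beta-lactamase FRET measurement.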

[15] = qHTS assay to identify small molecule antagonists of the retinoic acid receptor (RAR) signaling pathway (AID 1159552; further: nearly all actives have a fitted effect of over 50% in size; further: potency means the concentration at half of the fitted maximal effect)
In short: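 Cells of the C3RL4 line were seeded, incubated overnight, then dosed with compounds in DMSO followed immediately by retinol (1 uM final). Six hours later luciferase detection reagent went in; signal was measured after 30 min at RT.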

[16] = qHTS assay to identify small molecule agonists of the retinoic acid receptor (RAR) signaling pathway (AID 1159553); conditions: C3RL4 RARE luciferase reporter, agonist, 6 h; activation: at 73.3 µM (top of the series) unless noted
In short: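 6 hr compound exposure (DMSO vehicle) of overnight-plated C3RL4 RARE-luc cells at 37 C; luminescence quantified after 30 min RT with luciferase reagent.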

[17] = qHTS assay to identify small molecule antagonists of the estrogen related receptor signaling pathway with the pleiotropic PPARgamma coactivator (PGC) from Tox21 10K library (AID 1224841; call rule not given here; further: actives are mostly falling curves and most rising ones were filed inactive; nearly all actives have a fitted effect of over 50% in size; further: potency means the concentration at half of the fitted maximal effect)
In short: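 Test chemicals dissolved in DMSO were applied to pre-incubated (6 h) PGC/ERR cells at 2,000 cells/well for an 18 h, 37 C treatment; reporter luminescence was then read using One-Glo.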

[18] = qHTS assay to identify small molecule agonists of the estrogen related receptor signaling pathway with the pleiotropic PPARgamma coactivator (PGC) from Tox21 10K library (AID 1224842); further: nearly all actives have a fitted effect of over 15% in size
In short: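 PGC/ERR reporter cell line, 2,000 cells per well, incubated 6 h at 37 C before 23 nL compound in DMSO was added. After 18 h at 37 C, One-Glo luminescence read following 30 min at room temperature.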
On the % scale 0 is the no-effect control and ±100 the full control effect.

CCC12COCN1COC2
inactive: Potency [1] | Potency [2] | outcome [3] | Potency [4] | Potency [5] | Potency [6] | Potency [7] | Potency [8] | Potency [9] | Potency [10] | Potency [11] | Potency [12] | Potency [13] | outcome [14]

C#CC(C)(C)NC(=O)c1cc(Cl)cc(Cl)c1
inactive: Potency [1] | Potency [2] | Potency [15] | Potency [16] | Potency [4] | Potency [5] | Potency [6] | Potency [7] | Potency [8] | Potency [9] | Potency [10] | Potency [11] | Potency [12] | Potency [13] | outcome [14]

COC(=O)NC(=S)Nc1ccccc1NC(=S)NC(=O)OC
inactive: Potency [1] | Potency [2] | outcome [3] | Potency [4] | Potency [5] | Potency [6] | Potency [7] | Potency [8] | Potency [9] | Potency [10] | Potency [11] | Potency [12] | Potency [13] | outcome [14]

CC(C)(Cl)Cl
inactive: Potency [1] | Potency [2] | Potency [15] | Potency [16] | Potency [4] | Potency [5] | Potency [6] | Potency [7] | Potency [8] | Potency [9] | Potency [10] | Potency [11] | Potency [12] | Potency [13] | outcome [14]

CC(C)NC(=O)N1CC(=O)N(c2cc(Cl)cc(Cl)c2)C1=O
30.6 µM (active) and inactive: Potency [17]
inactive: Potency [1] | Potency [2] | outcome [3] | Potency [4] | Potency [5] | Potency [6] | Potency [7] | Potency [8] | Potency [9] | Potency [10] | outcome [18] | Potency [11] | Potency [12] | Potency [13] | outcome [14]

Nc1ccc(Oc2ccc(N)cc2)cc1
inactive and 63.3 µM (active): Potency [5]
inactive: Potency [1] | Potency [2] | outcome [3] | Potency [15] | Potency [4] | Potency [6] | Potency [7] | Potency [8] | Potency [9] | Potency [10] | Potency [17] | outcome [18] | Potency [11] | Potency [12] | Potency [13] | outcome [14]

CCCCCCCCCCCC#N
inactive: Potency [1] | Potency [2] | outcome [3] | Potency [4] | Potency [5] | Potency [6] | Potency [7] | Potency [8] | Potency [9] | Potency [10] | Potency [11] | Potency [12] | Potency [13] | outcome [14]

CC(C)C#N
9.26 µM (active) and inactive: Potency [1]
inactive: Potency [2] | Potency [16] | Potency [4] | Potency [5] | Potency [6] | Potency [7] | Potency [8] | Potency [9] | Potency [10] | Potency [11] | Potency [12] | Potency [13] | outcome [14]
16.3 µM (active) and inactive: Potency [15]

C=C(C)CCl
inactive: activation [1] 1.01% [at 6.98 µM] | Potency [2] | outcome [3] | Potency [4] | Potency [5] | Potency [6] | Potency [7] | Potency [8] | Potency [9] | Potency [10] | activity change, negative = cytotoxicity [12] -1.52% [at 6.97 µM] | Potency [13] | outcome [14]

c1ccc(OP(Oc2ccccc2)Oc2ccccc2)cc1
inactive: Potency [1] | Potency [2] | outcome [3] | Potency [4] | Potency [5] | Potency [6] | Potency [7] | Potency [8] | Potency [9] | Potency [10] | Potency [11] | Potency [12] | Potency [13] | outcome [14]

Clc1cccc(Cl)c1Cl
inactive: Potency [1] | Potency [2] | Potency [15] | Potency [16] | Potency [4] | Potency [5] | Potency [6] | Potency [7] | Potency [8] | Potency [9] | Potency [10] | Potency [17] | outcome [18] | Potency [11] | Potency [12] | Potency [13] | outcome [14]

COC(=O)NS(=O)(=O)c1ccc(N)cc1
inactive: Potency [1] | Potency [2] | outcome [3] | Potency [4] | Potency [5] | Potency [6] | Potency [7] | Potency [8] | Potency [9] | Potency [10] | Potency [17] | outcome [18] | Potency [11] | Potency [12] | Potency [13] | outcome [14]

C=CC(N)=O
inactive: Potency [1] | Potency [2] | outcome [3] | Potency [15] | Potency [16] | Potency [4] | Potency [5] | Potency [6] | Potency [7] | Potency [10] | Potency [11] | Potency [12] | Potency [13] | outcome [14]

[O-][Cl+2]([O-])O
inactive: Potency [1] | Potency [2] | Potency [15] | Potency [16] | Potency [4] | Potency [5] | Potency [6] | Potency [7] | Potency [8] | Potency [9] | Potency [10] | Potency [11] | Potency [12] | Potency [13] | outcome [14]

C#CCN(C)[C@H](C)Cc1ccccc1
inactive: Potency [1] | Potency [2] | Potency [15] | Potency [16] | Potency [4] | Potency [5] | Potency [6] | Potency [7] | Potency [10] | Potency [11] | Potency [12] | Potency [13]

CCCCCOC(=O)c1ccccc1C(=O)OCCCCC
inactive: Potency [1] | Potency [2] | outcome [3] | Potency [4] | Potency [5] | Potency [6] | Potency [7] | Potency [8] | Potency [9] | Potency [10] | Potency [12] | Potency [13] | outcome [14]

OC(O)C(Cl)(Cl)Cl
inactive: Potency [1] | Potency [2] | Potency [15] | Potency [16] | Potency [4] | Potency [5] | Potency [6] | Potency [7] | Potency [10] | Potency [17] | outcome [18] | Potency [11] | Potency [12] | Potency [13] | outcome [14]

O=c1[nH]c(=O)[nH]c(=O)[nH]1
inactive: Potency [1] | Potency [2] | Potency [15] | Potency [16] | Potency [4] | Potency [5] | Potency [6] | Potency [7] | Potency [8] | Potency [9] | Potency [10] | Potency [17] | outcome [18] | Potency [11] | Potency [12] | Potency [13] | outcome [14]

c1ccc2c(c1)Oc1ccccc1O2
inactive: Potency [1] | Potency [2] | outcome [3] | Potency [15] | Potency [16] | Potency [4] | Potency [6] | Potency [7] | Potency [8] | Potency [9] | Potency [10] | Potency [11] | Potency [12] | Potency [13] | outcome [14]
